Source: PubChem BioAssay AID1159580 (chemical genetic matrix, 2015)
Where “and” joins values, the source holds several entries; their conditions need not be identical. Equal values may be shown once. The whole screen tested about 5,500 compounds, of which about 2,000 (36%) were called active. Inconclusive results (about 18%) are left out. No stated cut-off is given here; in the data, active means normalized growth mostly below about 0.91 (no sharp cut-off); inconclusive means no clear call, values can overlap the other calls; inactive means mostly above about 0.92. The list shows a part of the results.

Assay: chemical genetic growth profiling, strain panel (AID 1159580);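 further: tested at 20 µM; growth read once vehicle control cultures reached saturation at 30 °C; 1 = growth at the plate median or of vehicle wells; lower values mean less growth of the strain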
Conditions: S. cerevisiae deletion strains, growth OD

Measured: normalized growth

CC(=O)[O][Hg][c]1ccccc1
active: locus YAL013W, strain DEP1, hits give low values 0.0588 | locus YAL021C, strain ccr4, hits give low values 0.0671 | locus YAL026C, strain drs2, hits give low values 0.0633 | locus YAL030W, strain snc1, hits give low values 0.0569 | locus YBL061C, strain skt5, hits give low values 0.0592 | locus YBR009C, strain hhf1, hits give low values 0.066 | locus YBR021W, strain FUR4, hits give low values 0.089 | locus YBR023C, strain chs3, hits give low values 0.0614 | locus YBR171W, strain sec66, hits give low values 0.0817 | locus YBR229C, strain ROT2, hits give low values 0.0467 | locus YBR231C, strain swc5, hits give low values 0.0619 | locus YBR279W, strain paf1, hits give low values 0.0597 | locus YCL011C, strain gbp2, hits give low values 0.0585 | locus YCL016C, strain dcc1, hits give low values 0.0648 | locus YCL029C, strain bik1, hits give low values 0.0611 | locus YCL061C, strain MRC1, hits give low values 0.066 | locus YCL069W, strain vba3, hits give low values 0.062 | locus YCR088W, strain abp1, hits give low values 0.0606 | locus YDL005C, strain med2, hits give low values 0.0736 | locus YDL035C, strain GPR1, hits give low values 0.0539 | locus YDL040C, strain nat1, hits give low values 0.0587 | locus YDL074C, strain BRE1, hits give low values 0.0962 | locus YDL101C, strain DUN1, hits give low values 0.0592 | locus YDL134C, strain PPH21, hits give low values 0.0501 | locus YDL185W, strain tfp1, hits give low values 0.0588 | locus YDL192W, strain arf1, hits give low values 0.0622 | locus YDR001C, strain nth1, hits give low values 0.0585 | locus YDR069C, strain doa4, hits give low values 0.063 | locus YDR101C, strain arx1, hits give low values 0.0626 | locus YDR137W, strain rgp1, hits give low values 0.0849 | locus YDR150W, strain NUM1, hits give low values 0.0584 | locus YDR159W, strain sac3, hits give low values 0.0919 | locus YDR162C, strain NBP2, hits give low values 0.0545 | locus YDR195W, strain ref2 0.124 | locus YDR297W, strain sur2, hits give low values 0.0565 | locus YDR318W, strain mcm21, hits give low values 0.0644 | locus YDR334W, strain swr1, hits give low values 0.0648 | locus YDR335W, strain msn5, hits give low values 0.0613 | locus YDR388W, hits give low values 0.0584 | locus YDR392W, strain spt3, hits give low values 0.1 | locus YDR502C, strain sam2, hits give low values 0.0611 | locus YEL003W, strain gim4, hits give low values 0.0567 | locus YEL037C, strain rad23, hits give low values 0.0594 | locus YEL061C, strain CIN8 (second series), hits give low values 0.0646 | locus YEL061C, strain CIN8, hits give low values 0.0509 | locus YER015W, strain faa2, hits give low values 0.0603 | locus YER016W, strain bim1, hits give low values 0.0596 | locus YER110C, hits give low values 0.079 | locus YER111C, strain swi4, hits give low values 0.0727 | locus YER155C, strain BEM2 (second series), hits give low values 0.0919 | locus YER155C, strain BEM2, hits give low values 0.066 | locus YER167W, strain BCK2, hits give low values 0.0545 | locus YFR010W, strain ubp6, hits give low values 0.0677 | locus YGL078C, strain dbp3, hits give low values 0.0571 | locus YGL086W, strain mad1, hits give low values 0.0571 | locus YGL167C, strain pmr1, hits give low values 0.073 | locus YGL173C, strain kem1, hits give low values 0.0683 | locus YGL227W, strain vid30, hits give low values 0.0651 | locus YGL240W, strain doc1, hits give low values 0.077 | locus YGL248W, strain PDE1, hits give low values 0.0503 | locus YGL253W, strain hxk2, hits give low values 0.055 | locus YGR078C, strain PAC10, hits give low values 0.0552 | locus YGR135W, strain pre9, hits give low values 0.0651 | locus YGR229C, strain SMI1, hits give low values 0.0631 | locus YGR252W, strain gcn5, hits give low values 0.166 | locus YHR013C, strain ard1, hits give low values 0.105 | locus YHR027C, strain rpn1, hits give low values 0.0615 | locus YHR030C, strain SLT2, hits give low values 0.0511 and 0.112 | locus YHR079C, strain IRE1 (second series), hits give low values 0.0572 | locus YHR079C, strain IRE1, hits give low values 0.12 | locus YHR094C, strain hxt1, hits give low values 0.0582 | locus YHR129C, strain ARP1, hits give low values 0.0567 | locus YHR142W, strain chs7, hits give low values 0.0763 | locus YHR200W, strain rpn10, hits give low values 0.0605 | locus YIL066C, strain RNR3, hits give low values 0.059 | locus YIL073C, strain SPO22, hits give low values 0.112 | locus YIL125W, strain kgd1, hits give low values 0.0567 | locus YIR030C, strain dcg1, hits give low values 0.0603 | locus YJL092W, strain hpr5, hits give low values 0.0589 | locus YJL095W, strain BCK1 (second series), hits give low values 0.0569 | locus YJL095W, strain BCK1, hits give low values 0.0577 and 0.107 | locus YJL115W, strain asf1, hits give low values 0.0743 | locus YJL129C, strain trk1, hits give low values 0.0912 | locus YJL134W, strain LCB3, hits give low values 0.0514 | locus YJL154C, strain vps35, hits give low values 0.0614 | locus YJL164C, strain tpk1, hits give low values 0.0658 | locus YJL166W, strain qcr8, hits give low values 0.0602 | locus YJL168C, strain set2, hits give low values 0.0596 | locus YJL187C, strain SWE1 (second series), hits give low values 0.0495 | locus YJL187C, strain SWE1, hits give low values 0.0566 | locus YJR043C, strain POL32, hits give low values 0.069
